Bioassay records from PubChem BioAssay.
AmpC nodet inh: AmpC beta-lactamase inhibition, detergent-free assay | Potency, µM (highest dose often 28.7 µM), without a hit: at the highest dose activity change, negative = inhibition | P00811 | actives 1.8% (n = 71,000) | AmpC nitrocefin hydrolysis, absorbance 480 nm, no detergent; also: % of control where 0% means no effect
Target sequence (P00811 whole entry, looked up): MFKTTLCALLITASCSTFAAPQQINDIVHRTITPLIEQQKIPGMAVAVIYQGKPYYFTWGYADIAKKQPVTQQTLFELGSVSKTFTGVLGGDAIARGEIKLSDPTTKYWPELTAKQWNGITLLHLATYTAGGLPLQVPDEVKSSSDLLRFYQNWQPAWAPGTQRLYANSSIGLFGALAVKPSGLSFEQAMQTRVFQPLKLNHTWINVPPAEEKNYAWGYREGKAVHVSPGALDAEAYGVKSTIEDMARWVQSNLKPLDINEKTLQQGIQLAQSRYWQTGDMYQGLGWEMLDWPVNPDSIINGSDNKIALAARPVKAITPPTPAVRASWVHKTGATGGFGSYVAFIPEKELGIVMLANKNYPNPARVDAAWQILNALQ
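Enzyme, pH 7.0 phosphate. Compound titrations were pre-incubated with AmpC for 15 min at room temperature before nitrocefin (stock 800 uM) addition; product formation was recorded at 480 nm every 20 s for 4 min.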
AmpC inh det: inhibitors of E. coli AmpC beta-lactamase with detergent | Potency, µM (top dose mostly 28.7 µM), without a hit: at the top dose activity change, negative = inhibition | actives 0.09% (n = 71,000) | purified AmpC, nitrocefin hydrolysis with detergent; active = well fitted curve in the direction sought with a large enough effect; inconclusive = small, poorly fitted or top-dose-only effect; also: % is scaled to controls: 0 for no effect and ±100 for the full control effect
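E. coli AmpC (5.3 nM) in 20 mM phosphate pH 7.0 with 0.01% Triton X-100, preincubated 15 min RT with compound; nitrocefin (2 uL of 800 uM stock) hydrolysis followed by 480 nm absorbance every 20 s over 4 min.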
SmPrx2 inh: blocks S. mansoni peroxiredoxin 2 enzymatic activity; S. mansoni Prx2 activity coupled to TGR/GSH (TGR is thioredoxin glutathione reductase), NADPH fluorescence loss, qHTS; Potency, µM; actives 0.07% (n = 65,000)
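Enzyme mix: 100 uM NADPH, 25 nM TGR, 700 uM GSH, 50 nM Prx2 in 100 mM phosphate pH 7.4, 10 mM EDTA, 0.01% Tween-20. 15 min RT with compound; NADPH/GSH added, H2O2 starts reaction; NADPH fluorescence read 8 min.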
LT uptake inh: blocks cellular internalization of anthrax lethal toxin; Cells, anthrax lethal toxin internalization, FRET ratio (460/530); Potency, µM (top dose mostly 40 µM), without a hit: at the top dose activity change, negative = inhibition, hits mostly inhibitors; actives 0.67% (n = 70,000); also: % is scaled to controls: 0 for no effect and ±100 for the full control effect; nearly all actives have a fitted effect of over 50% in size
* = called active by the depositor; ? = inconclusive; . = no result given; ! = not confirmed by another sample; [ ] = dose if it differs, or a comment. Compounds with a hit are over-represented: about 2.4% of the library has one in this group of screens. Unless noted, calls follow the shape of the full dose curve. Potency is read from the fitted curve at half-maximal effect.

SMILES	AmpC nodet inh	AmpC inh det	SmPrx2 inh	LT uptake inh
Cc1cc(C(=O)CSc2nnnn2-c2ccc(O)cc2)c(C)n1Cc1ccc2c(c1)OCO2	13µM*	-5%	>57	?
Cc1cccc(NC(=O)C2CCN(S(=O)(=O)c3cccc4nsnc34)CC2)n1	8%	0%	>57	19%
C[C@@H]1[C@H]2CC[C@@H]3[C@@H]4CC=C5C[C@@H](N(C)C)CC[C@]5(C)[C@@H]4CC[C@@]32CN1C	13%[12.8 µM]	-1%[12.8 µM]	>57	4µM*
COC(=O)[C@@H](NC(=O)c1cc(-c2ccccc2)nc2ccccc12)c1ccccc1	36%	-3%	>57	.
Oc1ccc(N=Cc2ccc(O)c(O)c2)cc1	13µM*	5%	.	?
CC(C)(C)[C@@]1(O)C[C@@H]2OC(=O)C[C@@]23C(=O)O[C@H]2OC(=O)[C@@H](O)[C@]231	13%	0%	>57	-23%
C=CCn1c2ccccc2c2nnc(SCN3C(=O)c4ccccc4C3=O)nc21	16%	3%	>57	-16%
CC(=O)Nc1ccc(C(=O)CCl)cc1	-9%	9%	.	13µM*
CCCCCCCC#Cc1ccccc1/C=N/S(=O)C(C)(C)C (stereo not drawn)	.	.	.	-17%[8 µM]
COc1ccc(CNC(=O)Nc2cccs2)cc1OC	-7%	-4%	>57	-21%
O=C(c1ccc(N2CCCCS2(=O)=O)cc1)N1CCN(c2ccc(N3CCOCC3)nn2)CC1	4µM*[single pt active]	12%	>57	-10%
CC1CCN(c2c(NCc3ccc(C(=O)NCC4COc5ccccc5O4)cc3)c(=O)c2=O)CC1 (stereo not drawn)	4µM*[single pt active]	15%	>57	-2%
Cc1ccc(CNc2ccc(N3CCOCC3)cc2)s1	39%	-5%	>57	-12%
Cc1nn2c(=O)cc(CSc3nc4ccccc4[nH]3)nc2s1	4µM*[single pt active]	13%	>57	8%
CCCn1c(C)nc2c(NCCCN(CCO)CCO)nc(C)nc21	22%	16%	.	-1%
COc1ccc(-n2c(=O)c(-c3cccc(F)c3)nc3cncnc32)cc1	18%	1%	>57	3%
Nc1ccc(S(=O)(=O)NCCS(=O)(=O)O)cc1	-1%[5.75 µM]	0%[5.75 µM]	>57	-1%[8 µM]
O=C1Nc2ccccc2C(O)(C(=O)NCc2ccco2)N1c1ccc(Cl)c(Cl)c1 (stereo not drawn)	-6%	-3%	>57	7.9µM*
COC(=O)[C@H](N)Cc1ccc(Cl)cc1	-5%	-1%	>57	2%
C[C@@H](O)[C@H]1C(=O)N2C(C(=O)O)=C(S[C@@H]3CN[C@H](C(=O)N(C)C)C3)[C@H](C)[C@H]12	27%[12.8 µM]	-1%[12.8 µM]	>57	0.5µM*
O=C1c2cccnc2C(=O)N1c1cccc(-c2nc3ccccc3o2)c1	44%	-1%	>57	-6%
CCOC(=O)N1CCN(c2c(Nc3cc(C)[nH]n3)c(=O)c2=O)CC1	2.5µM*[single pt active]	12%	?	-5%
CO/N=C(\C(=O)N[C@@H]1C(=O)N2C(C(=O)O)=C(COC(C)=O)CS[C@@H]12)c1csc(N)n1	1.3µM*!	1.3µM*	>57	3%[3.58 µM]
O=C(CCCN1CCC2(CC1)C(=O)N(Cc1cccc(F)c1)CN2c1ccccc1)c1ccc(F)cc1	20µM*[single pt active]	-9%	>57	?
COc1ccc(NC(=O)NCCCN2CCCC2=O)cc1	4µM*[single pt active]	11%	>57	-2%
SMILES	AmpC nodet inh	AmpC inh det	SmPrx2 inh	LT uptake inh
Cc1n[nH]c(C)c1S(=O)(=O)N(CC(=O)N1CCc2ccccc21)c1ccc(C(C)C)cc1	4µM*[single pt active]	11%	>57	6%
COc1cccc(-c2cncnc2-n2ccnc2)c1	-16%	-11%	>57	8%
O=C(NC1CCCCC1)NC1CCN(S(=O)(=O)c2ccc3c(c2)OCCO3)CC1	10µM*[single pt active]	13%	>57	?
Cn1c(C(=O)NCc2cccs2)cc2c(=O)n(C)c3ccccc3c21	4µM*[single pt active]	9%	>57	-7%
CC1(C)Cn2c(nnc2-c2ccccc2)S1	-3%	-1%	>57	-6%
CCC(=O)Oc1ccc2c(C)cc(=O)oc2c1C	-5%	3%	?	?
O=C(C1CCCN1S(=O)(=O)c1cccc2cccnc12)N1CCc2ccccc2C1 (stereo not drawn)	4µM*[single pt active]	8%	>57	-9%
CC(=O)N1CSCC1C(=O)N1CCN(c2ccc(N3CCOCC3)nn2)CC1 (stereo not drawn)	2µM*[single pt active]	12%	.	4%
CN(C)c1nc(-c2ccoc2)nc2ccccc12	13%	8%	>57	7%
CCOCCCNC(=O)Cn1ncc2c(=O)oc3ccccc3c21	4µM*[single pt active]	8%	>57	-14%
CCOC(=O)c1sc(NC(=O)CSc2nnc(-c3ccco3)n2CC)c(C(=O)OCC)c1C	86%	11%	>57	10µM*
N#Cc1sc2nc3c(c(-c4ccco4)c2c1N)CCCC3	13µM*[single pt active]	10%	>57	-14%
O=C(NCc1ccccc1Cl)C1CCN(C(=O)c2sccc2-n2cccc2)CC1	25%	4%	>57	13µM*
COC(=O)c1nc2n(n1)C(c1cccc(Cl)c1)C1=C(CC(C)(C)CC1=O)N2 (stereo not drawn)	4µM*[single pt active]	11%	>57	5%
CCN(CC)CCCn1c(-c2ccccc2)nc2c(NCCOC)nc(C)nc21	7%	14%	.	6%
COc1cccc(C2CC(c3c(Cl)cccc3Cl)n3nc(N)nc3N2)c1 (stereo not drawn)	4µM*[single pt active]	13%	>57	3%
CCOc1ccc(-n2c(Cc3cc(=O)[nH]c(=O)[nH]3)nnc2SCC)cc1	3%	15%	>57	-9%
CCC(NC(=O)OC(C)(C)C)C(=O)Oc1ccc2c3c(c(=O)oc2c1)CCC3 (stereo not drawn)	44%	-2%	55*	.
O=C(Nc1ccc(N2C(=O)C3C4C=CC(C4)C3C2=O)cc1)Nc1nncs1 (stereo not drawn)	4µM*[single pt active]	5%	>57	-20%
CCOC(=O)N1CCC(NC(=O)c2ccc3snnc3c2)CC1	4µM*[single pt active]	14%	>57	1%
C=C1CC[C@@H](O)C/C1=C/C=C1\CCC[C@]2(C)[C@@H]1CC[C@H]2[C@@H](C)CCCC(C)C	34%	-3%	>57	?
CC1=C2[C@@H]([C@H](C)CC[C@H]2/C=C(\C)C(=O)O)[C@H](O)C1	-5%	14%	.	-16%
Cc1ccc(N2C(=O)c3ccc(C(=O)NCCN4CCOCC4)cc3C2=O)cc1	53%	-2%	>57	-21%
CC(C)(C)c1cc(O)c(C(C)(C)C)cc1O	-6%	-1%	>57	?
COc1ccc(S(=O)(=O)N2CCCC(C(=O)Nc3cccnc3)C2)cc1Cl (stereo not drawn)	41%	10%	>57	-10%
SMILES	AmpC nodet inh	AmpC inh det	SmPrx2 inh	LT uptake inh
CCNC(=O)[C@@H]1O[C@@H](n2cnc3c(NCc4ccccc4)ncnc32)[C@@H](O)[C@H]1O	2%	-3%	>57	?
COc1ccc(NS(=O)(=O)c2ccc3oc(Nc4ccc5c(c4)OCCO5)nc3c2)cc1	3.2µM*	13%	>57	13µM*
Cc1ccccc1C1CC(c2ccc(F)cc2)Nc2nc(N)nn21 (stereo not drawn)	4µM*[single pt active]	12%	>57	?
O=C(O)c1ccccc1Nc1cccc(OCc2ccc3ccccc3n2)c1	16µM*![single pt active]	-2%	>57	16µM*!
Cc1ccc(-n2ncc3c(=O)[nH]c(SCC(=O)N4CCN(c5ccccc5)CC4)nc32)cc1	13µM*[single pt active]	5%	>57	-6%
CCCn1c(C)nc2c(NCCCN3CCCCC3C)nc(C)nc21 (stereo not drawn)	-6%	14%	.	-3%
